Consider 20 molecules from ChEMBL document CHEMBL3433997, “St. Jude Leishmania screening dataset” (2016).

Format in all cases: functional
The target of experiment [1] is Solute carrier family 2, facilitated glucose transporter member 1 (Homo sapiens) (UniProt P11166). The experiment is described as follows: ST_JUDE_LEISH: Cytotoxicity at 2uM final concentration against transgenic Leishmania Mexicana promastigotes LmGLUT1 that are glucose transport deficient and complemented with the human glucose transporter GLUT1. Activity is measured by DNA content using SYBR green in vitro.
Chain of Solute carrier family 2, facilitated glucose transporter member 1 (Homo sapiens) (P11166 whole entry): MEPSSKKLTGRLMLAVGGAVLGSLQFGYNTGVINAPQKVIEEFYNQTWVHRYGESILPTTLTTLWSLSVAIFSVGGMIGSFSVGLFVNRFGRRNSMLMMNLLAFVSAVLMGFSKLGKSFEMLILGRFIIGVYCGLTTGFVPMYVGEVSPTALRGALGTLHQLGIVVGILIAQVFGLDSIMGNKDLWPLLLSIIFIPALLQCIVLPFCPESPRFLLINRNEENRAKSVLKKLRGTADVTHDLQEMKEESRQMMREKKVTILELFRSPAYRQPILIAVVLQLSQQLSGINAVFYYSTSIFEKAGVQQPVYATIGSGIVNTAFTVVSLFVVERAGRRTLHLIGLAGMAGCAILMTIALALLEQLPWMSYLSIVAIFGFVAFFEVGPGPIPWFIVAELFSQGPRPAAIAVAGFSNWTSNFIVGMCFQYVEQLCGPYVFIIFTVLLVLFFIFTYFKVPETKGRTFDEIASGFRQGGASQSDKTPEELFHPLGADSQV

Experiment [2] addresses Hexose transporter 1 (Plasmodium falciparum) (UniProt O97467). The experiment is described as follows: ST_JUDE_LEISH: Cytotoxicity at 2uM final concentration against transgenic Leishmania Mexicana promastigotes LmPfHT that are glucose transport deficient and complemented with the Plasmodium falciparum hexose transporter. Activity is measured by DNA content using SYBR green in vitro.

Experiment [3] addresses Glucose transporter (Leishmania mexicana) (UniProt O61059). The experiment is described as follows: ST_JUDE_LEISH: Cytotoxicity at 2uM final concentration against transgenic Leishmania Mexicana promastigotes LmGT2 that are glucose transport deficient and complemented with the L. Mexicana glucose transporter 2. Activity is measured by DNA content using SYBR green in vitro.

Broadly, the inhibition is the relative decrease from the control value, in per cent.

As to `CC(C)CNC(=O)c1ccnc(-c2ccc(CNC3Cc4ccccc4C3)cc2)c1`, the inhibition in experiment [1] is -0.85%; in experiment [2] it was -0.27%; in experiment [3] it was -1.63%.

Regarding `O=S(=O)(Nc1cccc(CCN2CCCCC2CCN2CCCC2)c1)c1ccc(Oc2ccccc2)cc1` (stereo not given), the values for the inhibition in experiment [1], in experiment [2] and in experiment [3] were -2.34%, 1.13% and -1.81%, respectively.

Take `COc1ccc2nccc([C@@H](O)CN3CCC(NC(=O)c4ccc(C5(C(F)(F)F)N=N5)cc4)CC3)c2c1`: the inhibition is 14.3% in experiment [1], 24.5% in experiment [2] and 40.7% in experiment [3].

For `Cc1cccc2nc(-c3ccc(-c4ccc(CN5CCCC(N)C5)cc4)s3)[nH]c12` (stereo not given), the inhibition is 0.2% in experiment [1], 0.06% in experiment [2] and 0.74% in experiment [3].

On to `CN(C)CCCOc1ccc(CNCC(C)(C)c2nc(-c3ccc(Cl)c(O)c3)c(-c3ccncc3)[nH]2)cc1`, for which the inhibition in experiment [1] worked out at 3.39%; in experiment [2], 1.89%; in experiment [3], 2.83%.

For `Cc1n[nH]c2cc(Nc3ccnc(Nc4cccc(CN5CCOCC5)c4)n3)ccc12`, the inhibition in experiment [1] turned out to be 7.68%; in experiment [2], 6.54%; in experiment [3], 3.19%.

As for `CN(C(=O)/C=C/c1c(Cl)cccc1Cl)C1CCN(CCCCCNC(=O)/C=C/c2ccc(Cl)c(Cl)c2)CC1`, the inhibition in experiment [1] worked out at 2.14%; in experiment [2] it was 2.38%; in experiment [3], 1.38%.

With `Cc1ccc(Nc2nc(NN=Cc3ccc(-c4ccc([N+](=O)[O-])cc4)o3)nc(N3CCOCC3)n2)cc1Cl`, the inhibition was -1.18% in experiment [1], -1.96% in experiment [2] and -0.54% in experiment [3].

With `CN(Cc1ccc(C#N)cc1)C1CCN(c2cc(NC(=O)c3cccc(F)c3)ccn2)CC1`, the inhibition was -1.86% in experiment [1], -1.81% in experiment [2] and 0.96% in experiment [3].

With `c1cc(COc2ccc(C3=NCCN3)cc2)nc(COc2ccc(C3=NCCN3)cc2)c1`, the inhibition in experiment [1] is 4.95%; in experiment [2] it was 5.66%; in experiment [3], -0.59%.

As for `Cc1cccc(Nc2nc3nonc3nc2Nc2cccc(Cl)c2Cl)c1C`, the inhibition in experiment [1] came to 9.75%; in experiment [2], 7.64%; in experiment [3] it was 7.5%.

Regarding `O=C(NC1CCN(CCN2CCC(c3ccccc3C(F)(F)F)CC2)CC1)c1ccc(-c2ccc(Cl)cc2)cc1`, the figures for the inhibition in experiment [1], in experiment [2] and in experiment [3] were 9.46%, 0.61% and 1.57%, respectively.

Turning to `COc1cc(C(=O)N2CCC(CCN3CCC4(CC3)CN(S(C)(=O)=O)c3ccccc34)CC2Cc2ccc(Cl)c(Cl)c2)cc(OC)c1OC` (stereo not given), the inhibition in experiment [1] was determined as 3.23%; in experiment [2], 4.25%; in experiment [3], 3.27%.

Consider `Cc1ccc(NC(=O)c2cc(Br)cc(N3CCC(N(C)C)CC3)c2)cc1F`, for which the results for the inhibition in experiment [1], in experiment [2] and in experiment [3] were 7.55%, 7.67% and 6.75%, respectively.

As for `CCCN(CC)CCOC(=O)c1ccccc1`, the inhibition in experiment [1] is 8.35%; in experiment [2] it was 7.44%; in experiment [3] it was 9.33%.

`Oc1ccc(Cc2ccccc2)cc1CNC1CCCCC1`: the inhibition worked out at 1.43% in experiment [1], 1.57% in experiment [2] and 1.87% in experiment [3].

`Cc1nc(N)nc(N)c1OCc1ccc(Cl)c(Cl)c1`: the inhibition came to 0.66% in experiment [1], 1.73% in experiment [2] and 2.48% in experiment [3].

As to `Cc1cc2c(cc1C(F)(F)F)N(C(=O)Nc1cnc(OCCN(C)C)c(C(F)(F)F)c1)CC2`, the values for the inhibition in experiment [1], in experiment [2] and in experiment [3] were 7.92%, 6.97% and 6.3%, respectively.

Regarding `O=C(NCc1ccccc1)C1Cc2c([nH]c3ccc(Br)cc23)C2(CCN(Cc3ccccc3)CC2)N1` (stereo not given), the inhibition in experiment [1] is 2.61%; in experiment [2], 3.23%; in experiment [3], 1.63%.

In the case of `O=S(=O)(NCCN1CCCC1)c1ccc(-c2cccc(CNC3Cc4ccccc4C3)c2)cc1`, the inhibition in experiment [1] was 2.76%; in experiment [2], 8.98%; in experiment [3] it was 6.15%.
